Entries with a potency or affinity are not part of this list. Active and inactive are the calls of the source. No rule for the calls is given here.
Target: Sphingosine 1-phosphate receptor 2 (Homo sapiens) (UniProt O95136)
Test: activation of human S1P2 receptor – cell-based, fluorescence, set 2, counter-screen for S1P4 agonist project, late-stage follow-up (AID 504873)

Sphingosine 1-phosphate receptor 2 (Homo sapiens), sequence (O95136 whole entry, looked up): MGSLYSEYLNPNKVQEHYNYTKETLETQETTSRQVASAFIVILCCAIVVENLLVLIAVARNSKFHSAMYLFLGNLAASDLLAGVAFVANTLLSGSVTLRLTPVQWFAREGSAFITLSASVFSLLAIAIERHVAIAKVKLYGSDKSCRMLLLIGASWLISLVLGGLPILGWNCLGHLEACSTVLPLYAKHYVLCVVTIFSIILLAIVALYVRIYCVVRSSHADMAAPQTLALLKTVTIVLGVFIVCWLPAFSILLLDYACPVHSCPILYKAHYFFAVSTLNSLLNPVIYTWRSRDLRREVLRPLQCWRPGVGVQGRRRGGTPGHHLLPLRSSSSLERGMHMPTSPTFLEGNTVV

## CC/N=C1/SC(=Cc2cc(C)n(Cc3ccccc3OC)c2C)C(=O)N1CC
  outcome: inactive
